# PubChem BioAssay (NCATS)
# Inconclusive results are not listed. More than one record can exist for a structure, and the calls need not agree. The source made the active and inactive calls. Calls come from the whole dose curve; as a rule, active = well fitted inhibition curve with a large enough effect in the signal ratio, with a control signal flat (not every such curve was filed as active); inconclusive = small, poorly fitted or top-dose-only effect, or effect the other way, or a change in a side signal; inactive = flat fitted curve, though single readings scatter; the % refers to the signal ratio.
# Target: Peroxisome proliferator-activated receptor gamma (Homo sapiens) (UniProt P37231)
# Sequence (P37231 whole entry, looked up): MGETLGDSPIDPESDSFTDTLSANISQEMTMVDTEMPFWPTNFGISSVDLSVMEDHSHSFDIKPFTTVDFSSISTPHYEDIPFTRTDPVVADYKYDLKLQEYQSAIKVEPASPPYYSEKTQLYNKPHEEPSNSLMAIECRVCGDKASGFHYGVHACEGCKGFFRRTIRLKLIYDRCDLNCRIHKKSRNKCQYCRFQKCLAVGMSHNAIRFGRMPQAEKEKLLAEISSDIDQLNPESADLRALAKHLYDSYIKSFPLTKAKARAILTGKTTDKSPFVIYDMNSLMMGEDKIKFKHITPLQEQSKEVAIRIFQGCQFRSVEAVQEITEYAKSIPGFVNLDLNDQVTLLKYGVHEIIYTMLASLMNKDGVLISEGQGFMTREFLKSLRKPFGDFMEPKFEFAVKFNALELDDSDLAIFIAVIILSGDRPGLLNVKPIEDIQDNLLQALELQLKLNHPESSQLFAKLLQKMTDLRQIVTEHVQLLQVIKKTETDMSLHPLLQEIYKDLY
# Experiment: qHTS assay for small molecule antagonists of peroxisome proliferator-activated receptor gamma signaling (AID 588537); for activity, negative = inhibition: % of control where 0% means no effect
# Conditions: HEK293 PPARg-UAS-bla, beta-lactamase ratio, antagonist mode; series mostly up to 76.8 µM; activity, negative = inhibition: at the top concentration
# Source text: NIH Chemical Genomics Center [NCGC]
# U.S. Environmental Protection Agency [EPA]
# National Institutes of Environmental Health Sciences [NIEHS]
# National Toxicology Program [NTP]
# The Peroxisome proliferator-activated receptors (PPARs) are lipid-activated transcription factors of the nuclear receptor superfamily with three distinct subtypes namely PPAR alpha, PPAR delta (also called PPAR beta) and PPAR gamma. All these subtypes heterodimerizes with Retinoid X receptor (RXR) and these heterodimers regulate transcription of various genes. PPAR-gamma (glitazone receptor) ligands have been used in the treatment of type 2 diabetes and dyslipidaemia. It is involved in the regulation of glucose and lipid metabolism. PPAR-gamma activates certain genes like Paraoxonase 1 which is responsible for hydrolyzing organophosphates. PPAR-gamma ligands may also be therapeutically important in the treatment of coronary artery disease, obesity and cancer and atherosclerosis.
# NCGC Assay Protocol Summary
# Using a beta-lactamase reporter-gene under control of Peroxisome Proliferator-Activated-gamma (PPAR-gamma) response element, a cell-based assay [GeneBLAzer PPAR-gamma-UAS-bla assay developed by Invitrogen] was used to measure PPAR-gamma ligands signaling. GeneBLAzer PPAR-gamma-UAS-bla-HEK293 cells were used with assay medium containing 1% charcoal/dextran treated FBS. The assay was performed in clear bottom black Greiner 1536-well plates. Library compounds were measured for their ability to inhibit the reporter gene activity. Compounds were screened in a titration series in 1536-well format. The fluorescence intensity (405 nm excitation, 460/530 nm emission) was measured using an EnVision plate reader. Data was normalized relative to Rosiglitazone control (50 nM, 100%), and DMSO only wells (basal, 0%). Concentration-response titration points for each compound were fitted to the Hill equation yielding concentrations of half-maximal inhibition (IC50) and maximal response (efficacy) values.
# qHTS protocol for PPAR-gamma beta-lactamase assay in antagonist mode
# [Step] [Parameter] [Value] [Description]
# 1. Reagent; 5 uL; 3000 cells/well
# 2. Incubation; 37 C for 6-6.5 hrs
# 4. Controls (GW9662, PPAR-gamma antagonist); 23 nL,
# 5. Agonist (Stimulator); 1uL; Rosiglitazone at 50 nM (final) concentration
# 6. Incubation; 37 C for 16 hrs
# 7. Detection reagent; 1 uL of CCF4-dye
# 8. Incubation; RT for 2 hrs
# 9. Detection; Fluorescence; Envision plate reader
Structure (SMILES),"activity, negative = inhibition",Potency
c1cc(OCC2CO2)cc(OCC2CO2)c1 (stereo not given),-3.55% (inactive),
CNC(=O)/C=C(\C)OP(=O)(OC)OC,9.49% (inactive),
CCNC(=O)NC(=O)/C(C#N)=N/OC,3.6% (inactive),
COc1cc(OC)nc(NC(=O)NS(=O)(=O)c2ncccc2C(F)(F)F)n1,2.24% (inactive),
C=CC(=O)NCO,,inactive
O=C(O)COc1ccc(Cl)cc1,11.4% (inactive),
CCOc1nc(F)cc2nc(S(=O)(=O)Nc3c(Cl)cccc3Cl)nn12,8.44% (inactive),
CCC(CC)Nc1c([N+](=O)[O-])cc(C)c(C)c1[N+](=O)[O-],-5.91% (inactive),
COc1cc(OC)nc(Sc2cccc(Cl)c2C(=O)O)n1,6.34% (inactive),
CNC(=O)N(C)c1nc2ccccc2s1,-0.743% (inactive),
CC(=NC#N)N(C)Cc1ccc(Cl)nc1,6.47% (inactive),
CNC(=O)Oc1cc(C)c(SC)c(C)c1,-8.38% (inactive),
Nc1c(Cl)c(F)nc(OCC(=O)O)c1Cl,6.16% (inactive),
CCC(C)Nc1c([N+](=O)[O-])cc(C(C)(C)C)cc1[N+](=O)[O-] (stereo not given),-4.11% (inactive),
CCC[CH2][Sn]([CH2]CCC)([O]C(C)=O)[O]C(C)=O,-3.82% (inactive),
C/C=C(\C)C(=O)O[C@H]1C[C@@H](OC(C)=O)[C@@]2(C(=O)OC)CO[C@H]3[C@@H](O)[C@@](C)([C@]45O[C@@]4(C)[C@H]4C[C@@H]5O[C@@H]5OC=C[C@@]54O)[C@H]4[C@]1(CO[C@]4(O)C(=O)OC)[C@@H]32,-11.5% (inactive),
CCCCOC(=O)[C@@H](C)Oc1ccc(Oc2ccc(C#N)cc2F)cc1,-7.58% (inactive),
Cc1cnc(C2=NC(C)(C(C)C)C(=O)N2)c(C(=O)O)c1 (stereo not given),,inactive
O=C1C2(Cl)C3(Cl)C4(Cl)C(Cl)(Cl)C5(Cl)C3(Cl)C1(Cl)C5(Cl)C24Cl (stereo not given),,44.7 µM (active) and inactive
CCOP(=O)(SC(C)CC)N1CCSC1=O (stereo not given),1.79% (inactive),

Structure (SMILES),"activity, negative = inhibition",Potency
O=C(O)C(F)(F)C(F)(F)C(F)(F)C(F)(F)C(F)(F)F,5.14% (inactive),
CCCCNC(=O)OCC#CI,0.567% (inactive),
Clc1ccc(-c2cc(Cl)c(Cl)cc2Cl)cc1Cl,4.92% (inactive),
Brc1ccc(Oc2ccccc2)cc1,0.462% (inactive),
CON=C(C(=O)OC)c1ccccc1CO/N=C(\C)c1cccc(C(F)(F)F)c1,,35.5 µM (active)
CC/C(=N\OC/C=C/Cl)C1=C(O)CC(C2CCOCC2)CC1=O (stereo not given),1.85% (inactive),
CSc1nc(NC(C)C)nc(NC(C)C)n1,-4.11% (inactive),
CCCCOC(=O)c1ccccc1C(=O)O,-3.16% (inactive),
CCOP(OCC)OCC,-4.69% (inactive),
Cc1ccccc1CO[C@@H]1C[C@@]2(C(C)C)CC[C@]1(C)O2,10.3% (inactive),
c1cc[n+]2c(c1)-c1cccc[n+]1CC2,-3.57% (inactive),
CCOc1nc(NC)nc(NC(=O)NS(=O)(=O)c2ccccc2C(=O)OC)n1,-4.63% (inactive),
O=C(NC(=O)c1c(F)cccc1F)Nc1cc(Cl)c(OC(F)(F)C(F)C(F)(F)F)c(Cl)c1F (stereo not given),9.2% (inactive),
Clc1ccccc1-c1nnc(-c2ccccc2Cl)nn1,3.93% (inactive),
COc1ccc(/C(=C/C(=O)N2CCOCC2)c2ccc(Cl)cc2)cc1OC,7.22% (inactive),
COc1cccc(C(=O)NN(C(=O)c2cc(C)cc(C)c2)C(C)(C)C)c1C,-6.53% (inactive),
O=C(O)C(F)(F)C(F)(F)C(F)(F)C(F)(F)C(F)(F)C(F)(F)C(F)(F)C(F)(F)F,9.42% (inactive),
CC(C)N1C(=O)N(c2ccccc2)CSC1=NC(C)(C)C,-7.27% (inactive),
COP(=S)(OC)Oc1c(Cl)cc(C)cc1Cl,4.07% (inactive),
CO/N=C(/C1=NOCCO1)c1ccccc1Oc1ncnc(Oc2ccccc2Cl)c1F,,25.1 µM (active)
